Test results from PubChem BioAssay AID1159580 (chemical genetic matrix, 2015).
Hit rate of the full screen: of about 5,500 compounds, about 2,000 (36%) were called active. About 18% were inconclusive and are not listed. No stated cut-off is given here; in the data, active means normalized growth mostly below about 0.91 (no sharp cut-off); inconclusive means no clear call, values can overlap the other calls; inactive means mostly above about 0.92. Some of the results follow.

Assay: chemical genetic growth profiling, strain panel (AID 1159580);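 further: tested at 20 µM; growth read once vehicle control cultures reached saturation at 30 °C; 1 = growth at the plate median or of vehicle wells; lower values mean less growth of the strain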
Details: S. cerevisiae deletion strains, growth OD

Measured: normalized growth

O=C(O)C1=CCNCC1
inactive: locus YAL013W, strain DEP1, active compounds read low 0.953 | locus YAL021C, strain ccr4, active compounds read low 0.979 | locus YAL026C, strain drs2, active compounds read low 1.02 | locus YAL030W, strain snc1, active compounds read low 1.02 | locus YBL061C, strain skt5, active compounds read low 1.01 | locus YBR009C, strain hhf1, active compounds read low 1.03 | locus YBR023C, strain chs3, active compounds read low 1.01 | locus YBR171W, strain sec66, active compounds read low 1.01 | locus YBR231C, strain swc5, active compounds read low 1.05 | locus YBR279W, strain paf1, active compounds read low 1.01 | locus YCL011C, strain gbp2, active compounds read low 1.01 | locus YCL016C, strain dcc1, active compounds read low 1.02 | locus YCL061C, strain MRC1 (second series), active compounds read low 0.984 | locus YCL061C, strain MRC1, active compounds read low 1.02 | locus YCL069W, strain vba3, active compounds read low 1.01 | locus YCR088W, strain abp1, active compounds read low 1.02 | locus YDL005C, strain med2, active compounds read low 1.01 | locus YDL040C, strain nat1, active compounds read low 1 | locus YDR001C, strain nth1, active compounds read low 1.01 | locus YDR069C, strain doa4, active compounds read low 1.03 | locus YDR137W, strain rgp1, active compounds read low 0.985 | locus YDR150W, strain NUM1, active compounds read low 0.991 | locus YDR159W, strain sac3, active compounds read low 1.02 | locus YDR195W, strain ref2 0.996 | locus YDR297W, strain sur2, active compounds read low 1.01 | locus YDR334W, strain swr1, active compounds read low 1.02 | locus YDR335W, strain msn5, active compounds read low 1.02 | locus YDR363W, strain ESC2, active compounds read low 0.979 | locus YDR392W, strain spt3, active compounds read low 0.98 | locus YEL003W, strain gim4, active compounds read low 1.02 | locus YEL037C, strain rad23, active compounds read low 1.01 | locus YEL061C, strain CIN8 (second series), active compounds read low 1.01 | locus YER002W, strain NOP16, active compounds read low 0.993 | locus YER015W, strain faa2, active compounds read low 1.02 | locus YER016W, strain bim1, active compounds read low 1.02 | locus YER111C, strain swi4, active compounds read low 1.01 | locus YER155C, strain BEM2 (second series), active compounds read low 1.05 | locus YFR010W, strain ubp6, active compounds read low 1.02 | locus YGL167C, strain pmr1, active compounds read low 1.02 | locus YGL173C, strain kem1, active compounds read low 1.01 | locus YGL227W, strain vid30, active compounds read low 1.01 | locus YGL240W, strain doc1, active compounds read low 1.03 | locus YGL253W, strain hxk2, active compounds read low 1.01 | locus YHR013C, strain ard1, active compounds read low 1.02 | locus YHR027C, strain rpn1, active compounds read low 1.02 | locus YHR030C, strain SLT2, active compounds read low 1.04 | locus YHR079C, strain IRE1, active compounds read low 1.05 | locus YHR142W, strain chs7, active compounds read low 0.988 | locus YJL092W, strain hpr5, active compounds read low 1.01 | locus YJL095W, strain BCK1 (second series), active compounds read low 1.02 | locus YJL095W, strain BCK1, active compounds read low 1.03 | locus YJL115W, strain asf1, active compounds read low 1.02 | locus YJL129C, strain trk1, active compounds read low 1.01 | locus YJL154C, strain vps35, active compounds read low 1.01 | locus YJL164C, strain tpk1, active compounds read low 1.01 | locus YJL166W, strain qcr8, active compounds read low 1.01 | locus YJL187C, strain SWE1, active compounds read low 1.01 | locus YJR066W, strain TOR1, active compounds read low 0.961 | locus YJR075W, strain HOC1, active compounds read low 0.978 | locus YKL160W, strain elf1, active compounds read low 0.99 | locus YKR026C, strain gcn3, active compounds read low 1.02 | locus YKR091W, strain srl3, active compounds read low 1.01 | locus YLL001W, strain dnm1, active compounds read low 1.01 | locus YLL026W, active compounds read low 1.01 | locus YLL041C, strain sdh2, active compounds read low 1.01 | locus YLR027C, strain aat2, active compounds read low 1.01 | locus YLR113W, strain HOG1, active compounds read low 1.06 | locus YLR221C, strain rsa3, active compounds read low 1.02 | locus YLR258W, strain gsy2, active compounds read low 1.04 | locus YLR262C, strain YPT6 (second series), active compounds read low 1.01 | locus YLR320W, strain mms22, active compounds read low 1.03 | locus YLR342W, strain FKS1, active compounds read low 1.03 | locus YLR357W, strain rsc2, active compounds read low 1.03 | locus YLR370C, strain arc18, active compounds read low 1.02 | locus YLR384C, strain iki3, active compounds read low 1.01 | locus YML120C, strain ndi1, active compounds read low 1.01 | locus YMR058W, strain fet3, active compounds read low 1.02 | locus YMR125W, strain sto1, active compounds read low 1.02 | locus YMR129W, active compounds read low 1.01 | locus YMR205C, strain PFK2, active compounds read low 1.03 | locus YMR231W, strain pep5, active compounds read low 1.01 | locus YNL071W, strain lat1, active compounds read low 1.02 | locus YNL128W, strain TEP1, active compounds read low 0.982 | locus YNL153C, strain GIM3, active compounds read low 0.965 | locus YNL175C, strain NOP13, active compounds read low 0.994 | locus YNL183C, strain NPR1, active compounds read low 0.958 | locus YNL209W, strain ssb2, active compounds read low 1.01 | locus YNL224C, strain SQS1, active compounds read low 0.982 | locus YNL248C, strain rpa49, active compounds read low 0.98 | locus YNL322C, strain KRE1 (second series), active compounds read low 1.01 | locus YNL322C, strain KRE1, active compounds read low 0.991 | locus YNR049C, strain mso1, active compounds read low 1.02 | locus YOR001W, strain rrp6, active compounds read low 1 | locus YOR070C, strain gyp1, active compounds read low 1.02 | locus YOR080W, strain dia2, active compounds read low 1.03 | locus YOR083W, strain WHI5, active compounds read low 0.982 | locus YOR106W, strain vam3, active compounds read low 0.986 | locus YOR231W, strain MKK1, active compounds read low 1.04 | locus YOR265W, strain rbl2, active compounds read low 1.01 | locus YOR270C, strain vph1, active compounds read low 1.02 | locus YOR290C, strain snf2, active compounds read low 1.01 | locus YPL051W, strain arl3, active compounds read low 1.01 | locus YPL055C, strain LGE1, active compounds read low 0.974 | locus YPL078C, strain atp4, active compounds read low 0.991 | locus YPL106C, strain sse1, active compounds read low 1.02 | locus YPL240C, strain hsp82, active compounds read low 1 | locus YPL256C, strain CLN2, active compounds read low 1.05
